From PubChem BioAssay (EPA / NIEHS) come the findings set out here.

Structures are written as SMILES. Active and inactive are the calls of the source. The calls were made as follows: active = hit-call score of the fitted dose curve at least 0.9, where 1 is the maximum; inactive = score below 0.9.

Read-out in test [1]: C-C motif chemokine 2 (Homo sapiens) (UniProt P13500)
The experiment in a line: BSK_KF3CT_MCP1: BioMAP Diversity Plus: KF3CT Assay for Monocyte Chemoattractant Protein 1 (MCP1/CCL2) Biomarker Activity (AID 2283073). As to conditions: primary human keratinocytes with fibroblasts; actives raise or lower the signal. The essentials: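 ELISA readout of MCP-1 after 24 h chemical dosing of a human skin primary co-culture of keratinocytes and foreskin fibroblasts. Activity was fitted in both directions against DMSO.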

Read-out in test [2]: urokinase plasminogen activator (uPA), PLAU (gene 5328)
Put plainly: BSK_KF3CT_uPA: BioMAP Diversity Plus: KF3CT Assay for urokinase plasminogen activator (uPA) Biomarker Activity (AID 2283075). As to conditions: primary human keratinocytes with fibroblasts; actives raise or lower the signal. The gist of the method: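 Primary human keratinocyte/foreskin fibroblast co-culture exposed to chemical; uPA measured by ELISA at 24 h. Bidirectional fit versus DMSO, with parallel SRB total-protein staining for cytotoxicity.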

Read-out in test [3]: CD40, CD40 (gene 958)
Put plainly: BSK_LPS_CD40: BioMAP Diversity Plus: LPS Assay for CD40 Biomarker Activity (AID 2283076). As to conditions: primary human HUVEC with PBMC; actives raise or lower the signal. The essentials:
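Cells were dosed, incubated 24 h, then assayed for CD40 by ELISA. Gain or loss of signal was analysed relative to DMSO controls. The culture paired human umbilical vein endothelium with peripheral blood mononuclear cells.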

Read-out in test [4]: E-selectin (Homo sapiens) (UniProt P16581)
Put plainly: BSK_LPS_Eselectin: BioMAP Diversity Plus: LPS Assay for Eselectin Biomarker Activity (AID 2283077). As to conditions: primary human HUVEC with PBMC; actives raise or lower the signal. The essentials: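 Primary human vascular co-culture (endothelium plus PBMC) was dosed with chemical, then E-selectin quantified by ELISA at 24 h. Endpoint values derive from bidirectional curve fitting relative to DMSO.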

Read-out in test [5]: Interleukin-8 (IL8), CXCL8 (gene 3576)
The experiment in a line: BSK_LPS_IL8: BioMAP Diversity Plus: LPS Assay for Interleukin-8 (IL8) Biomarker Activity (AID 2283078). The following applies: primary human HUVEC with PBMC; actives raise or lower the signal. The essentials: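 Readout is IL-8 by ELISA, taken 24 h after compounds were added to LPS-stimulated endothelial/PBMC co-cultures. Both increases and decreases relative to DMSO control were scored through bidirectional fitting.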

Test [6] is described as follows: BSK_LPS_SRB: Viability Assessment in the BioMAP Diversity Plus: LPS Assay (AID 2283079).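 Also: total protein by sulforhodamine B absorbance as a cytotoxicity measure; measured one day after compound addition.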 As to conditions: primary human HUVEC with PBMC. The gist of the method:
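Readout is SRB absorbance at 560 nm (0.1% stain, TCA-fixed parallel cultures) as a total-protein cytotoxicity measure. Cells: primary human umbilical vein endothelium plus peripheral blood mononuclear cells, 24 h after chemical exposure; DMSO served as baseline.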

Read-out in test [7]: Interleukin-1 alpha (IL1a), IL1A (gene 3552)
The experiment in a line: BSK_LPS_IL1a: BioMAP Diversity Plus: LPS Assay for Interleukin-1 alpha (IL1a) Biomarker Activity (AID 2283080). As to conditions: primary human HUVEC with PBMC; actives raise or lower the signal. The gist of the method:
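ELISA read-out of IL-1 alpha from a human primary vascular co-culture (endothelium plus PBMC) under LPS, sampled 24 hours post-dosing. Activity was fitted in both directions relative to DMSO controls.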

Read-out in test [8]: Monocyte Chemoattractant Protein-1 (MCP1), CCL2 (gene 6347)
Put plainly: BSK_LPS_MCP1: BioMAP Diversity Plus: LPS Assay for Monocyte Chemoattractant Protein-1 (MCP1) Biomarker Activity (AID 2283081).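 As to AC50: secreted MCP-1 protein quantified by ELISA in culture supernatant.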 As to conditions: primary human HUVEC with PBMC; actives raise or lower the signal. The gist of the method: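 Human endothelial–PBMC co-cultures were dosed with chemical, then LPS-driven MCP-1 levels were quantified by ELISA at 24 h. Activity in either direction was fitted versus DMSO negative control.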

Test [9] is described as follows: BSK_LPS_PGE2: BioMAP Diversity Plus: LPS Assay for Prostaglandin E2 (PGE2) Biomarker Activity (AID 2283082). The following applies: primary human HUVEC with PBMC; actives raise or lower the signal. The essentials:
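HUVEC plus PBMC co-culture stimulated with LPS; secreted PGE2 quantified by ELISA 24 h after chemical dosing. Activity fitted bidirectionally against DMSO as negative control and baseline; parallel SRB total-protein staining served as cytotoxicity check.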

Read-out in test [10]: Macrophage colony-stimulating factor (MCSF), CSF1 (gene 1435)
Put plainly: BSK_LPS_MCSF: BioMAP Diversity Plus: LPS Assay for Macrophage colony-stimulating factor (MCSF) Biomarker Activity (AID 2283083). The following applies: primary human HUVEC with PBMC; actives raise or lower the signal. The essentials:
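ELISA readout of M-CSF after 24 h compound exposure in a human endothelial/PBMC co-culture. Activity, in either direction, is fitted relative to DMSO vehicle.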

Read-out in test [11]: Tissue Factor, F3 (gene 2152)
The experiment in a line: BSK_LPS_TissueFactor: BioMAP Diversity Plus: LPS Assay for Tissue Factor Biomarker Activity (AID 2283084). As to conditions: primary human HUVEC with PBMC; actives raise or lower the signal. The gist of the method: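 ELISA signal for cell-surface Tissue Factor (CD142) was read 24 h after compound dosing of an LPS-stimulated human endothelial–PBMC primary co-culture. Gain or loss of signal was scored relative to DMSO.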

Read-out in test [12]: Tumor necrosis factor (Homo sapiens) (UniProt P01375)
Put plainly: BSK_LPS_TNFa: BioMAP Diversity Plus: LPS Assay for Tumour Necrosis Factor alpha (TNFa) Biomarker Activity (AID 2283085). The following applies: primary human HUVEC with PBMC; actives raise or lower the signal. The gist of the method: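 Human umbilical vein endothelial cells co-cultured with PBMC were exposed to test chemical and TNFa measured by ELISA 24 h after dosing. Bidirectional curve fitting was done relative to DMSO as negative control and baseline.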

Read-out in test [13]: Vascular cell adhesion molecule 1 (VCAM1), VCAM1 (gene 7412)
The experiment in a line: BSK_LPS_VCAM1: BioMAP Diversity Plus: LPS Assay for Vascular cell adhesion molecule 1 (VCAM1) Biomarker Activity (AID 2283086). The following applies: primary human HUVEC with PBMC; actives raise or lower the signal. The essentials: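 Human umbilical vein endothelial cells co-cultured with peripheral blood mononuclear cells under LPS stimulation were exposed to test chemical for 24 h. VCAM-1 levels were then measured by ELISA, with bidirectional curve fitting relative to DMSO as negative control and baseline.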

Read-out in another test: CD38, CD38 (gene 952)
The experiment in a line: BSK_SAg_CD38: BioMAP Diversity Plus: SAg Assay for CD38 Biomarker Activity (AID 2283087). The following applies: primary human HUVEC with PBMC; actives raise or lower the signal. The essentials:
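Fluorescence ELISA of cell-surface CD38 served as the read-out, with either increase or decrease fitted against DMSO controls. Cells were a human umbilical vein endothelium plus PBMC co-culture under SEB/TSST-1 stimulation, measured 24 h after dosing.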

Read-out in test [14]: CD40, CD40 (gene 958)
The experiment in a line: BSK_SAg_CD40: BioMAP Diversity Plus: SAg Assay for CD40 Biomarker Activity (AID 2283088). The following applies: primary human HUVEC with PBMC; actives raise or lower the signal. The gist of the method:
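Compounds were dosed onto a human primary endothelial–PBMC co-culture, and after 24 h CD40 was quantified by ELISA using a fluorescence signal. Activity in either direction was fitted relative to DMSO.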

Read-out in a further test: CD69, CD69 (gene 969)
Put plainly: BSK_SAg_CD69: BioMAP Diversity Plus: SAg Assay for CD69 Biomarker Activity (AID 2283089). As to conditions: primary human HUVEC with PBMC; actives raise or lower the signal. The gist of the method:
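HUVEC co-cultured with PBMC were dosed with chemical, and CD69 was measured by ELISA with fluorescence read-out 24 h later. Bidirectional curve fitting used DMSO as negative control and activity baseline.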

Read-out in test [15]: Monocyte Chemoattractant Protein-1 (MCP1), CCL2 (gene 6347)
The experiment in a line: BSK_SAg_MCP1: BioMAP Diversity Plus: SAg Assay for Monocyte Chemoattractant Protein-1 (MCP1) Biomarker Activity (AID 2283090). As to conditions: primary human HUVEC with PBMC; actives raise or lower the signal. The gist of the method: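 MCP-1 levels in the endothelial–PBMC SAg co-culture were quantified by ELISA at 24 h post-dosing; both increases and decreases versus DMSO scored. Cytotoxicity monitored by SRB total protein in parallel cultures.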

Read-out in test [16]: E-selectin (Homo sapiens) (UniProt P16581)
Put plainly: BSK_SAg_Eselectin: BioMAP Diversity Plus: SAg Assay for Eselectin Biomarker Activity (AID 2283091). As to conditions: primary human HUVEC with PBMC; actives raise or lower the signal. The gist of the method:
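Co-culture: HUVEC + PBMC. Dose compound; 24 h. ELISA for E-selectin. Bidirectional fit vs DMSO.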

Read-out in test [17]: Monokine induced gamma interferon (MIG), CXCL9 (gene 4283)
Put plainly: BSK_SAg_MIG: BioMAP Diversity Plus: SAg Assay for Monokine induced gamma interferon (MIG) Biomarker Activity (AID 2283092). As to conditions: primary human HUVEC with PBMC; actives raise or lower the signal. The essentials:
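HUVEC plus human PBMC co-culture, chemicals dosed and MIG (CXCL9) quantified by ELISA at 24 h. Bidirectional curve fitting against DMSO as negative control and baseline, so both gain and loss of signal count as activity.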

Read-out in test [18]: Matrix Metallopeptidase 9 (MMP9), MMP9 (gene 4318)
The experiment in a line: BSK_KF3CT_MMP9: BioMAP Diversity Plus: KF3CT Assay for Matrix Metallopeptidase 9 (MMP9) Biomarker Activity (AID 2283074). As to conditions: primary human keratinocytes with fibroblasts; actives raise or lower the signal. The essentials: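 Human keratinocyte and foreskin fibroblast co-culture exposed to chemicals for 24 h; MMP9 biomarker measured by ELISA, bidirectional fitting relative to DMSO; cytotoxicity tracked by SRB total protein staining in parallel cultures.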

Sequence of E-selectin (Homo sapiens) (P16581 whole entry, looked up): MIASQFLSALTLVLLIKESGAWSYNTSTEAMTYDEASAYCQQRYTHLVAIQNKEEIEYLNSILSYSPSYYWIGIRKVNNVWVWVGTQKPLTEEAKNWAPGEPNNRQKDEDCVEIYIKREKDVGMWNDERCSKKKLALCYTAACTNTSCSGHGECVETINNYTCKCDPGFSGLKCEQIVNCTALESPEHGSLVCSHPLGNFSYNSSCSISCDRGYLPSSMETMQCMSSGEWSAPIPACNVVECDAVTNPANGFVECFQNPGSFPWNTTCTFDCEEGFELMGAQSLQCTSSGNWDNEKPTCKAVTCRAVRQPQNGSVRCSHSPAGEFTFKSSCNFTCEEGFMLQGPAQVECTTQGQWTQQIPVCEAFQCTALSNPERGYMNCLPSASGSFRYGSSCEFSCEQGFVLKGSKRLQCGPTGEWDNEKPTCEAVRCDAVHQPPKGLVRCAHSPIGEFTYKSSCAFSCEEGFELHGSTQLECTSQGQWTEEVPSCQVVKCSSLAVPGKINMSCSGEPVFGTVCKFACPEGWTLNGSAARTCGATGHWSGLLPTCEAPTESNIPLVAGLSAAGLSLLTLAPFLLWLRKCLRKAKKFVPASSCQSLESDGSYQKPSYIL
Sequence of Tumor necrosis factor (Homo sapiens) (P01375 whole entry, looked up): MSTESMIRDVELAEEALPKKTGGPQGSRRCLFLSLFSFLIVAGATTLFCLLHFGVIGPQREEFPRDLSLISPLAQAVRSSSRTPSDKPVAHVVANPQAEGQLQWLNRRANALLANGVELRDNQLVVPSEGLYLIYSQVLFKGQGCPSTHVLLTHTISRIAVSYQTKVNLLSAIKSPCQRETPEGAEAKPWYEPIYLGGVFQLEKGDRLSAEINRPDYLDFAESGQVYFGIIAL

As to `CCCCCCCCCCCCN(C)C`, the outcome in [1] is “inactive”; in [2], “inactive”; with CD40, CD40 (gene 958) [3] it was “inactive”; in [4], “inactive”; in [5], “inactive”; in test [6], “inactive”. For the same molecule, the outcome in [7], in test [8], in test [9], in test [10], in [11] and in test [12] was inactive. For the same molecule, the outcome in test [13] is “inactive”; with CD38, CD38 (gene 952), “inactive”; with CD40, CD40 (gene 958) [14], “inactive”; with CD69, CD69 (gene 969), “inactive”; in test [15], “inactive”; in test [16], “inactive”. Also, in test [17], the result was inactive.

As for `CC(C)(C)c1ccccc1O`, the outcome in [1] is “inactive”; in [18], “inactive”; with CD40, CD40 (gene 958) [3] it was “inactive”; in test [4], “inactive”; in test [5], “inactive”; in [6], “inactive”. For the same molecule, the result in test [7], in test [9], in test [10], in test [11], in [12] and in test [13] was inactive. Further, the outcome in the test with CD38, CD38 (gene 952) was “inactive”; with CD40, CD40 (gene 958) [14], “inactive”; with CD69, CD69 (gene 969), “inactive”; in test [15] it was “inactive”; in test [16], “inactive”; in test [17] it was “inactive”. In addition, the AC50 in test [8] is 3.18 µM (active).

As for `Oc1ccc(Cc2ccc(O)cc2)cc1`, the outcome was “inactive” in [1]; “inactive” in [18]; “inactive” in [2]; “inactive” with CD40, CD40 (gene 958) [3]; “inactive” in test [4]; “inactive” in test [5]. Besides, the outcome in test [6], in test [7], in test [8], in test [9], in test [10] and in test [11] was inactive. The outcome was “inactive” in [13]; “inactive” with CD38, CD38 (gene 952); “inactive” in the test with CD40, CD40 (gene 958) [14]; “inactive” with CD69, CD69 (gene 969); “inactive” in test [15]; “inactive” in [16]. Moreover, in [17], the outcome was inactive.

The AC50 is the concentration at which the activity in the assay is half-maximal.
